Test results: PubChem BioAssay AID588676 (Johns Hopkins Ion Channel Center, 2011)
The campaign covered roughly 310,000 compounds. About 3,900 (1.3%) were called active.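 Rule for the calls: active = calcium-response B-score plate-corrected more than 3 library SD below zero, starting fluorescence within 5 deviations, no agonist response on first addition; inactive = the rest.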 For the sample, actives were picked, then their nearest neighbours and some compounds at random.

Target: Mas-related G-protein coupled receptor member X1 (Homo sapiens) (UniProt Q96LB2)
Sequence (Q96LB2 whole entry, looked up): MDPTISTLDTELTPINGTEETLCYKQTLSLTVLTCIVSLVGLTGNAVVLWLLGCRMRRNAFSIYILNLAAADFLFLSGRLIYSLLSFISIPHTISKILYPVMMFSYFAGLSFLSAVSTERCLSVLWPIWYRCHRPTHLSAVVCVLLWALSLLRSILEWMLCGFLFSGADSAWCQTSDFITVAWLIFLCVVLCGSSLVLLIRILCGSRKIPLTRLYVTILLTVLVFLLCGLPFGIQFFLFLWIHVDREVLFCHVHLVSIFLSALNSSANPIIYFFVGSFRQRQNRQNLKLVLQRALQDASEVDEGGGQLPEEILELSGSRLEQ
Assay: blockade of BAM8-22-evoked MrgX1 calcium response – HEK293 cells, Fluo-4 calcium flux, primary screen (AID 588676);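 for B-score: peak minus trough fluorescence over baseline after final BAM8-22 challenge near maximal dose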
Conditions: Fluo-4, BAM8-22 antagonism, at 10 µM; stronger effect = lower value

| Structure (SMILES) | B-score |
| --- | --- |
| COc1ccc(-c2nc(CS(=O)CC(=O)N3CCC4(CC3)OCCO4)c(C)o2)cc1 (stereo not given) | inactive |
| COc1ccccc1N1CCN(C(CNC(=O)Oc2ccccc2)c2cccnc2)CC1 (stereo not given) | inactive |
| COc1ccc(NC(=O)N2CCC3(CC2)OCCO3)c(OC)c1 | inactive |
| COc1ccc(S(=O)(=O)NCc2ccc(C(=O)N3CCC4(CC3)OCCO4)cc2)cc1 | -6.08 (active) |
| CCCCCn1c(=O)c(C(=O)NCc2ccccn2)c(O)c2ccccc21 | inactive |
| CCCCCCCCCCCCn1ccc(=N)cc1 | -5.32 (active) |
| CCOC(=O)C(O)(c1ccc(N=Cc2ccccc2O)c(C)c1)C(F)(F)F (stereo not given) | inactive |
| CCOC(=O)C1SC2(C(F)(F)C(F)F)CC1(O)c1c(c(OC)c3occc3c1OC)O2 (stereo not given) | inactive |
| O=C(CN1CCCCC1)Nc1ccc(Br)cc1C(=O)c1ccccc1Cl | inactive |
| COc1ccccc1C1=NCc2nnc(CSC)n2-c2ccc(Cl)cc21 | inactive |
| Cc1cccc(NC(=O)N2CC3CC(C2)c2cccc(=O)n2C3)c1 (stereo not given) | inactive |
| CN1CCN(C(=S)SCC(=O)Nc2ccc(Cl)cc2C(=O)c2ccccc2)CC1 | inactive |
| CCCCCn1c(=O)c(C(=O)NCc2ccccc2)c(O)c2ccccc21 | -6.52 (active) |
| CCOC(=O)C1=C(C)OC(N)=C(C(=O)OC)C12C(=O)Nc1ccc(Br)cc12 (stereo not given) | inactive |
| CC(C)c1ccc(OCC(=O)N2CCN(C)CC2)c(Br)c1 | inactive |
| COC(=O)C1=C(c2cc3ccccc3o2)C[C@@H]2CC[C@H]1N2C(=O)NC1CCCCC1 | inactive |
| CNCC(O)c1cc(F)c(OCc2ccccc2)c(OCc2ccccc2)c1F (stereo not given) | inactive |
| O=C(CCN1CCCCC1)NCC(=O)Nc1ccc(Br)cc1C(=O)c1ccccc1 | -5.59 (active) |
| CCCCn1c(=O)c(C(=O)Nc2ccccc2Cl)c(O)c2ccccc21 | inactive |
| Cc1ccc(-n2c(O)c(C=NCC3CCCO3)c(=O)[nH]c2=O)c(C)c1 (stereo not given) | inactive |
